Compound activity (PubChem BioAssay)
BRCA1 expr up – qHTS Assay to Identify Small Molecule Activators of BRCA1 Expression. MCF7-BRCA1-FFLuc reporter, luminescence, 48 h; response scale: scaled: vehicle 0%, 10 µM genistein 100%. Potency, µM (top dose mostly 46.1 µM), without a hit: at the top dose activation, hits mostly activators. 380,000 compounds, 1.1% hits; note: nearly all actives have a fitted effect of over 80% in size
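Compounds are tested at multiple concentrations on MCF7 BRCA1-luciferase reporter cells seeded at 2000 per well; after 48 h, a single luminescence end-point is taken and curves fitted to the normalized data.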
VDR inhibitor – Inhibitors of the vitamin D receptor (VDR): qHTS. Vitamin D3 receptor (Homo sapiens), P11473. Potency, µM, inactives show max response, negative = inhibition, most hits filed as inhibitors. VDR-SRC2-3 peptide fluorescence polarization, 2 h. 400,000 compounds, 0.93% hits; note: % is set by controls: 0 for no effect and ±100 for the full control effect
Target sequence (P11473 whole entry, looked up): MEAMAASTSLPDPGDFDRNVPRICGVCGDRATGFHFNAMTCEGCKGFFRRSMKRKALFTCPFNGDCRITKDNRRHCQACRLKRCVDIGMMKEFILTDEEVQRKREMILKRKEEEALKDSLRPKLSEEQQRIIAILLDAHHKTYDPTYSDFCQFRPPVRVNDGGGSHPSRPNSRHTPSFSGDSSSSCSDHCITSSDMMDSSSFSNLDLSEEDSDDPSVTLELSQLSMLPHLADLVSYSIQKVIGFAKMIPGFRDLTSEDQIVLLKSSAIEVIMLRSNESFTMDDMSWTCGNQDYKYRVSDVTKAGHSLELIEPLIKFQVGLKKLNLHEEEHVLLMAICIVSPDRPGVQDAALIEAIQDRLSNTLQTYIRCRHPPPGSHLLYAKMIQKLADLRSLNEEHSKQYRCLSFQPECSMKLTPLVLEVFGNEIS
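Inhibition of the VDR/SRC2-3 peptide interaction is quantified by fluorescence polarization. Compounds (23 nl, pintool) incubate with the reagents for 2 hours at ambient room temperature.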
PLK1 PBD inh – qHTS for Inhibitors of PLK1-PDB (polo-like kinase 1 - polo-box domain): Primary Screen; Plk1 PBD binding of FITC phosphopeptide, fluorescence polarization; 360,000 compounds, 2.8% hits; Potency, µM, inactives show max response, negative = inhibition, hits mostly inhibitors; AID 720504, 2013; note: series mostly up to about 57 µM; % is set by controls: 0 for no effect and ±100 for the full control effect; nearly all actives have a fitted effect of over 65% in size
Tb PFK inh – qHTS Assay to Find Inhibitors of T. brucei phosphofructokinase; ATP-dependent 6-phosphofructokinase (Trypanosoma brucei brucei), O15648; T. brucei PFK, ADP-Glo luminescence; Potency, µM (series often up to 57.5 µM), for inactives: at the top dose activity, negative = inhibition, usual class: inhibitors; 330,000 compounds, 0.17% hits;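 note: 0% = uninhibited 1x PFK enzyme wells and -100% = no-enzyme wells; nearly all actives have a fitted effect of over 60% in size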
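ADP-Glo luminescence quantified ADP after 45 min at room temperature, with 1.25 nM T. brucei PFK, 0.1 mM ATP and 0.5 mM fructose-6-phosphate in pH 8.0 TEA buffer. qHTS titrations up to 57 µM; curves classified by quality.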
* hit, by the source's call; ? = inconclusive; . = not tested or not shown; ! = not active in a repeat. Only some compounds are listed: those with a hit (about 3.9% of all), similar ones and a draw of the others. Calls come from the whole dose curve; as a rule, active = well fitted curve in the direction sought with a large enough effect; inconclusive = small, poorly fitted or top-dose-only effect, or another doubt; inactive = no such curve, though single readings can be large; an effect the other way counts as inactive or inconclusive. Potency is the fitted concentration of half-maximal effect.

SMILES	BRCA1 expr up	VDR inhibitor	PLK1 PBD inh	Tb PFK inh
Cc1cc(C(=O)OCC(=O)N2CCOCC2)c2ccccc2n1	-40%	?	15µM*	2%
Cc1cccc(CNC(=O)c2ccc(NC(=O)N3CC(C)Sc4ccccc43)cc2)c1 (centres undefined)	.	17%	.	.
COc1ccc(-n2ccn(CC(=O)NCc3ccc(C)cc3)c(=O)c2=O)cc1OC	.	15%	.	.
CCC(=O)c1ccc(OCC(=O)O)cc1	-7%	4%	0%	-3%
CC1(C(=O)NS(=O)(=O)Cc2cccc(Cl)c2)CCN1C(=O)Cc1ccc(-c2ccccc2)cc1 (centres undefined)	8%	.	67µM*	.
COc1ccc2[nH]c3c(=O)n(CCCC(=O)NC4CCCCC4C)c(=S)[nH]c3c2c1 (centres undefined)	-2%	-3%	30µM*	1%
Cn1c(CSc2ccccc2)c(C#N)c2ccccc21	?	60%	-5%	-3%
Cc1cc(C)cc(-n2ccn(Cc3ccc(F)cc3)c(=O)c2=O)c1	.	-6%	.	.
CCCCCCCCCCCCCCCC(=O)C1=C(O)C(CO)OC1=O (centres undefined)	.	14µM*	.	.
CCOC(=O)c1sc(N)nc1-c1ccccc1	-21%	?	27µM*	-1%
CCOCCCNc1ccc(-c2ccccc2)nn1	2.8µM*	-3%	-4%	-1%
COc1cc(C(=O)Nc2ccccc2SCc2cc(=O)n3nc(C)sc3n2)cc(OC)c1OC	-13%	?	27µM*	2%
O=C(COC(=O)c1cc(-c2ccc(Cl)s2)nc2ccccc12)NCc1ccco1	13%	79µM*	?	9%
O=c1cc(S(=O)(=O)Cc2ccccc2)[nH]c(=O)[nH]1	-17%	-10%	-20%	.
O=C(N/N=C/c1cc(Br)c(O)c(Br)c1)c1cc2c(ccc3ccccc32)o1	-18%	-16%	21µM*	12%
O=C(Cc1cccs1)NCc1ccccc1Br	2.2µM*	3%	-3%	-4%
Oc1ccc(C(=S)N2CCCCCC2)cc1	20%	7%	?	-3%
Nc1nc(N)c2ncc(C(=O)CCc3ccccc3)nc2n1	0%	?	4.7µM*	0%
CCOCc1nnc(NC(=O)CSc2ccccc2)s1	-1%	6%	?	-13%
N#CC1=C2SCC(O)(c3ccccc3)N2C(=O)CC1c1ccccc1F (centres undefined)	-83%	9%	-5%	3%
COc1cc(/C=C2\C(=N)N3N=C(S(C)(=O)=O)SC3=NC2=O)ccc1OS(=O)(=O)c1ccc(C)cc1	3%	?	24µM*	-1%
COC(=O)C1=C(C)N(c2ccc(Cl)cc2)/C(=C/c2ccc(O)cc2)C1=O	-32%	-2%	-16%	1%
Cc1ccc(S(=O)(=O)N2CCN=C2SCc2ccccc2)cc1	-5%	-26%	30µM*	-4%
NC(=O)c1ccsc1NC(=O)c1ccc(S(=O)(=O)N2CCCC2)cc1	13µM*	6%	-18%	17%
COc1ccc(NC(=O)CSc2nnc(C3CC3)n2N)cc1	-12%	18%	0%	-3%
SMILES	BRCA1 expr up	VDR inhibitor	PLK1 PBD inh	Tb PFK inh
O=C(CN1C(=O)c2ccccc2C1=O)NCc1ccc(F)cc1	-11%	?	7.5µM*	1%
NC(=O)CSc1nnc(-c2ccccc2)c(-c2ccccc2)n1	-20%	3%	-9%	0%
CCC(C)NCc1ccc(C(=O)OC)o1 (centres undefined)	13%	?	24µM*	6%
CC1(C)CC(N2CCCC2)=CC(=[N+]2CCCCCC2)C1	-26%	-19%	30µM*	4%
O=C(NCCC1=CCCCC1)c1cnc2n(c1=O)CCS2	8.9µM*	-5%	-12%	0%
Cc1cc(C)cc(NC(=O)C(=O)NCC(c2ccc3c(c2)OCO3)N2CCOCC2)c1 (centres undefined)	.	10%	.	.
CN(C)c1ncc2nc(-c3ccc(Cl)cc3)c(=O)n(C3CC3)c2n1	.	-16%	.	.
O=C(Nc1ccc(F)cc1F)Nc1ccc(F)cc1F	10µM*	3%	-2%	?
Cc1nc(-c2ccc3c(c2)OCCO3)cs1	7.9µM*	-2%	30µM*	0%
COc1ccc(-c2nc3ccc(NC(C)=O)cc3c(=O)n2Cc2ccccc2)cc1COc1ccc(NC(C)=O)cc1	15%	-9%	.	.
Cc1ccc(NC(=O)CN2C(=O)N/C(=C/c3cc(C)n(-c4ccc(C(=O)O)cc4)c3C)C2=O)cc1	28%	-6%	-29%	-8%
COc1ccccc1OCCOc1ccc(/C=C2\C(=N)N3N=C(S(C)(=O)=O)SC3=NC2=O)cc1	-6%	79µM*	13µM*	-13%
COc1ccc(C(=S)N2CCN(c3cccc(Cl)c3)CC2)c(OC)c1	-21%	?	12µM*	1%
OC(c1ccccc1)(c1nc(-c2cccc3cccnc23)cs1)C(F)(F)F (centres undefined)	4%	.	-12%	.
CN(Cc1ccccc1)Cc1ccccc1C(O)c1ccccc1 (centres undefined)	-27%	-5%	-6%	.
COC(=O)C1=C(C)N(c2cc(C)cc(C)c2)/C(=C/c2ccc(O)cc2)C1=O	-31%	50µM*	-14%	-4%
Cc1ccc(Cn2c(S(=O)(=O)O)nc3ccccc32)cc1	-15%	?	24µM*	-1%
CC(C)[C@H](NC(=O)OC(C)(C)C)c1nnc(S(=O)(=O)Cc2c(F)cccc2Cl)o1	-25%	?	9.5µM*	-2%
CN1CCN(c2cc(-c3ccc4ccccc4c3)nc3ccnn23)CC1	6%	.	-2%	.
O=S(=O)(NC1CC2CCC1C2)c1ccc(Br)s1 (centres undefined)	-1%	-20%	3.4µM*	-14%
CCC1(c2ccc(Cl)cc2)NC(=S)N(c2ccc(C)cc2)N1 (centres undefined)	-22%	79µM*	-11%	-6%
CCOc1ccc(Nc2cc(C)c3ccccc3n2)cc1	10µM*	9%	-7%	0%
O=C1OC(CN2CCOCC2)CN1N=Cc1ccc([N+](=O)[O-])o1 (centres undefined)	-2%	10%	-7%	0%
O=C(NC(=S)Nn1cnnc1)c1ccccc1Br	2%	?	30µM*	-4%
COC(=O)c1ccccc1C(=O)c1cccc2ccccc12	-28%	-11%	-15%	-5%
Nc1sc2c(c1C(=O)c1ccc(Cl)cc1)CCCC2	.	45µM*	.	.
O=C1C(c2ccccc2)=[N+]([O-])c2ccccc21	0%	4µM*	0.17µM*	-12%
O=C1N=C(N2CCCC2C(=O)O)S/C1=C\c1ccco1 (centres undefined)	-17%	?	3.4µM*	21%
